# Screening results: PubChem, several laboratories
# Compounds with a hit are over-represented: about 3.8% of the library has one in this group of screens.
# Bfl-1 A1 inh – inhibitors of the anti-apoptotic protein A1, read as caspase activation | MEF A1-2A-BIM cells, Caspase-Glo 3/7 luminescence, 3 h; percent of clofoctol response, vehicle zero | caspase activation, % (test concentration not listed) | actives 0.066% (n = 330,000) | AID 2462;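 active = over half of replicate activation scores above 10%, or exactly half above 10 with the replicate mean above 10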
# Jurkat NFkB inh – inhibitors of the PMA/ionomycin-induced NF-kB reporter in Jurkat cells; inhibition, % at 4 µM; actives 0.53% (n = 330,000); PMA/ionomycin-induced NF-kB luciferase reporter, luminescence; in the data active = inhibition above about 50%
# NTR1 agonist – NTR1 (human) agonism; P30989; NTR1-U2OS beta-arrestin-GFP spot imaging, agonist mode; activation, % at 20 µM; actives 0.17% (n = 330,000); AID 493036;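 active = activation at or above 40% of the spot to cytoplasm intensity ratio, with at least 20 cells analyzed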;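 also: 0% = DMSO without peptide and 100% = 100 nM NTR1 peptide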
# Target sequence (P30989 whole entry, looked up): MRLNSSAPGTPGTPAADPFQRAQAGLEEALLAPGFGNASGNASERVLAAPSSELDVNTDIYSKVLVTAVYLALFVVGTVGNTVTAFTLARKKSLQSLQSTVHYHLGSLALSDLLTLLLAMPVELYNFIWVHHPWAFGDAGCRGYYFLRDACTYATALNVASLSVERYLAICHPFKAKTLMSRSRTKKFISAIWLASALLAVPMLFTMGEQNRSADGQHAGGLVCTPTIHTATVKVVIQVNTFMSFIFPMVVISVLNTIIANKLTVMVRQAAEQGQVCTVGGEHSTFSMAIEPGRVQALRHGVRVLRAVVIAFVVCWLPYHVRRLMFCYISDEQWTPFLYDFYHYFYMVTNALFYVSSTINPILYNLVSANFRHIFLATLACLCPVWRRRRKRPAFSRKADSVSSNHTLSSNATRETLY
# 697 NFkB inh – lowers PMA/ionomycin-induced NF-kB signal in 697 B cells; 697 B-cell NF-kB luciferase reporter, 16 h; inhibition, % at 4 µM; actives 0.33% (n = 330,000); AID 435022; in the data active = inhibition above about 35%
# Beta apoptosis – blocks beta cell apoptosis | INS-1E cytokine-induced death, ATP luminescence, 48 h; percent of positive-control rescue, neutral wells zero | actives 0.8% (n = 300,000) | AID 435005 | protection from apoptosis, % (concentration not given with the values);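 active = Every replicate reaches about 75%, or at least half do and their mean reaches it too, limit read from the data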;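 also: 0% = cytokine-treated negative control wells and 100% = positive control rescue; higher means more ATP so stronger rescue from cytokine killing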
# Mdm2 MdmX PPI – disrupts the human Mdm2-MdmX interaction | inhibition, % at 8 µM | O15151+Q00987 | actives 3% (n = 330,000) | SaOS-2 split-luciferase Mdm2/MdmX complementation, luminescence;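 active = inhibition of at least 50% at 8 µM in the primary screen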
# Mdm2 MdmX conf – confirmation of human Mdm2/MdmX interaction inhibitors | shares compounds with Mdm2 MdmX PPI | Mdm2-MdmX binding, luminescent assay | inhibition, % at 8 µM | actives 55% (n = 10,000); in the data active = inhibition above about 40%
# FLuc counter – inhibits full-length luciferase, flagging false Mdm2/MdmX hits | shares compounds with Mdm2 MdmX PPI | SaOS-2 full-length luciferase counterscreen, luminescence | inhibition, % at 8 µM | actives 77% (n = 6,200) | AID 504607;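 active = mean inhibition at 8 µM reaching about 37%, which flags the compound as non-specific, limit read from the data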;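 also: p53-null SaOS-2 cells with luciferase driven by a doxycycline-inducible promoter; compound on cells about two nights before reading with doxycycline added after day one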
# * = called active by the depositor; ? = inconclusive; / = no result shown.
SMILES,Bfl-1 A1 inh,Jurkat NFkB inh,NTR1 agonist,697 NFkB inh,Beta apoptosis,Mdm2 MdmX PPI,Mdm2 MdmX conf,FLuc counter
CCC[C@H](CN[C@@H](CNC)[C@H](C)O)NCCc1ccc(OC)cc1,-2,6,4,17,2,-16,/,/
Cc1cccc2cc(C#N)c(SCCN3CCCCC3)nc12,1,-1,2,-16,37,0,/,/
C[C@@]12C(=O)Nc3ccc(Cl)cc3C(=O)N1[C@H]1c3cc(Cl)ccc3OC[C@@H]1[C@@H]2c1ccccc1,0,0,-2,22,12,53*,14,/
C(=C\c1ccccc1)/C=N/Nc1nc2ccccc2s1,-2,-142,3,-210,-2,-153,/,/
C#CCOCCOCCOCCNc1nc(N2CCN(C(=O)CCCCCCCCCCNC(=O)Cn3cc(C[C@@H](C)O)nn3)CC2)nc(N2CCN(C(=O)CCCCCCCCCCNC(=O)[C@H](CCCCN)n3cc(C[C@@H](C)CC)nn3)CC2)n1,0,28,9,-17,63,93*,55*,55*
O=C1C2C3CCC(O3)C2C(=O)N1c1cc(OCC(F)F)cc([N+](=O)[O-])c1 (centres undefined),/,-2,1,12,/,11,/,/
Cc1cc(NC(=O)CSc2nc(-c3ccco3)cc(C(F)(F)F)n2)no1,0,46,3,-26,18,65*,53*,77*
COc1ccc2nc(C)cc(NCc3cccc(C(F)(F)F)c3)c2c1,-2,11,6,-31,50,79*,60*,108*
CCc1ccc(/C=N/NC(=O)c2cc(-c3cccc([N+](=O)[O-])c3)n[nH]2)cc1,0,23,4,-9,29,62*,62*,70*
COc1ccccc1N(CC(=O)N/N=C/c1c(O)ccc2ccccc12)S(C)(=O)=O,0,31,3,-3,87*,77*,77*,26
CCOC(=O)c1sc(NC(=O)CSc2nc(C)cc(C)n2)c(C#N)c1C,0,-1,2,5,-5,19,/,/
O=c1oc2ccccc2cc1-c1cn2ccccc2n1,-9,-17,-2,-144,13,76*,62*,72*
Nc1ccccc1NC(=O)c1ccccc1,-1,-10,1,-169,7,10,/,/
Cn1nc(C(F)(F)F)c(/C=N/OC(=O)c2ccccc2)c1Sc1ccc(Cl)cc1,0,0,1,2,7,51*,6,/
COc1ccc2nc3cc(Cl)ccc3c(Nc3cc(CN4CCCC4)c(O)c(CN4CCCC4)c3)c2n1,0,21,8,-16,?,99*,53*,77*
COc1ccc(NC(=S)N(C(C)C)C2CCN(C(C)C)CC2)cc1Cl,-1,-18,-1,9,-1,17,/,/
COc1cc(/C=C/C(=O)c2ccc3c(c2)OCCO3)cc(Br)c1OCC(=O)N(C)C,0,47,7,-47,-13,95*,79*,56*
Cc1cccc(OCCn2c(NC(=O)c3ccco3)nc3ccccc32)c1,0,5,1,-47,50,51*,41*,59*
CCc1ccc(C(=O)NNc2ccccc2F)cc1,0,-16,0,12,-1,-5,/,/
CCOc1ccc(CN2CCC(C(=O)Nc3cccc(-c4ccn[nH]4)c3)CC2)cc1Cl,/,17,10,-4,/,61*,0,/
O=C(COC(=O)C12CC3CC(CC(C3)C1)C2)Nc1nc2c(F)c(F)c(F)cc2s1,0,-9,2,-4,/,58*,14,/
O=C(CSc1ccc(-c2ccccn2)nn1)NCc1ccc(Cl)cc1,1,10,-1,16,-6,-4,/,/
